# Results from PubChem BioAssay AID2685 (National Center for Advancing Translational Sciences (NCATS), 2010).
# About 2,100 (0.66%) of roughly 320,000 compounds were called active. Not shown: some 53% with an inconclusive outcome. Calls come from the whole dose curve; as a rule, active = well fitted inhibition curve with a large enough effect in the signal ratio, with a control signal flat (not every such curve was filed as active); inconclusive = small, poorly fitted or top-dose-only effect, or effect the other way, or a change in a side signal; inactive = flat fitted curve, though single readings scatter; the % refers to the signal ratio. The full list was thinned out, with actives kept by preference.
# Test: qHTS Assay for Lipid Storage Modulators in Drosophila S3 Cells;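 for cell number change: cells counted by Cell Tracker Red CMTPX staining in the red channel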; for lipid storage change, negative = inhibition: % is set by controls: 0 for no effect and ±100 for the full control effect
# Details: BODIPY lipid droplet fluorescence, 18-24 h, cells fed with added oleic acid; cell number change: measured here: cell count max response; series mostly up to 46.1 µM; lipid storage change, negative = inhibition: at the top concentration
# Method in brief: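 Laser-scanning cytometry quantifies lipid droplet accumulation (500–530 nm total intensity; droplet/cell object ratio) in oleic acid-fed (400 uM added) Drosophila S3 cells treated with a concentration series. 20 uM Triacsin C defined 100% inhibition.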
# Potency is the fitted concentration of half-maximal effect.
Compound,"lipid storage change, negative = inhibition",cell number change [%],outcome,Potency
CCNC(=O)NC(=O)C(C)OC(=O)CCCc1nc2ccccc2s1 (stereo unspecified),,2.05,inactive,
Nc1cc([N+](=O)[O-])ccc1Nc1ccc(O)cc1,-0.588% (inactive),-13.9,,
CCCN(CC(=O)Nc1ccccc1OC)C(=O)C1CCCC1,,,,3.66 µM (active)
COc1ccc(-c2csc(NC(=O)c3cccc(N4C(=O)CCC4=O)c3)n2)cc1C,-7.59% (inactive),-26.1,,
COc1cc(NC(=O)c2ccccc2NS(=O)(=O)c2ccc(Cl)s2)cc(OC)c1,,-19.8,,16.4 µM (active)
CCCNc1c(NS(=O)(=O)c2ccc3c(c2)CCCC3)c(=O)oc2ccccc12,13.3% (inactive),-4.72,,
Cc1cc(C)cc(OCC(=O)OCC(=O)NCc2cccs2)c1,-2.88% (inactive),-3.19,,
Cc1ccc(C)c(NC(=O)CN(C)C(=O)c2sccc2C)c1,,,,4.61 µM (active)
O=C(CNC(=O)c1ccncc1)N/N=C/c1cc(Br)ccc1O,-6.45% (inactive),-8.8,,
Cc1ccc(S(=O)(=O)N2CC(=O)Nc3ccccc32)c(C)c1NS(C)(=O)=O,,-8.89,inactive,
COc1cccc(NC(=O)Cn2c3ccccc3c3nc4n(c(=O)c32)CCCS4)c1,-0.494% (inactive),,,
COc1ccc(CNC(=O)c2cccnc2Sc2ccc(C)c(C)c2)cc1,12.2% (inactive),-8.63,,
CC(C)(C)c1cc(N2CCOCC2)n2ncc(-c3ccccc3)c2n1,,-9.44,inactive,
Cc1cccc(-n2ncc3c(=O)[nH]c(SCC(=O)NCCC4=CCCCC4)nc32)c1,-10.6% (inactive),-11,,
O=C(Nc1nc2ccc([N+](=O)[O-])cc2s1)C1CCCO1 (stereo unspecified),,-16.8,inactive,
CC1CCc2cc(F)ccc2N1C(=O)CSc1nnc2c(n1)[nH]c1ccc(F)cc12 (stereo unspecified),-15.2% (inactive),-17.4,,
COc1ccc(N2C(=O)C(CC(=O)Nc3ccccc3)N(CCc3ccc(OC)c(OC)c3)C2=O)cc1 (stereo unspecified),0.805% (inactive),0.202,,
CCOCCCNCc1c(Cl)cccc1Cl,1.39% (inactive),5.68,,
O=C(NCCN1C(=O)S/C(=C\c2ccc(Cl)cc2Cl)C1=O)C1=COCCO1,,,,20.6 µM (active)
CC(=O)c1c(C)n(CC(=O)NCc2ccc3c(c2)OCO3)c2ccccc12,,,inactive,

Compound,"lipid storage change, negative = inhibition",cell number change [%],outcome,Potency
O=C(CN1CC(c2ccccc2)CC1=O)OCc1cccc(Br)c1 (stereo unspecified),,15.3,inactive,
CC(CCc1ccccc1)NC(=O)C1CCN(S(=O)(=O)c2cnc[nH]2)CC1 (stereo unspecified),16.3% (inactive),,,
O=C(O)CCCN1C(=O)/C(=C/c2ccncc2)SC1=S,-1.54% (inactive),-13,,
COc1ccc(C(=O)c2sc(Nc3ccccc3)c(C(=O)Nc3ccc(OC)c(OC)c3)c2N)cc1,,-20,inactive,
N#Cc1cccc(NC(=O)COC(=O)CCc2ccc(S(=O)(=O)N3CCOCC3)cc2)c1,7.64% (inactive),0.933,,
COc1ccc(C(=O)N2CCc3ccc(NC(=O)c4ccccn4)cc3C2)cc1F,,5.43,,7.31 µM (active)
CCCC(=O)Nc1ccc2oc(=O)ccc2c1,-2.96% (inactive),-4.63,,
CC(C)CCNC(=O)CN(Cc1ccc2c(c1)OCO2)C(=O)CCC(=O)Nc1ccccn1,11.2% (inactive),2.93,,
C=CCOc1ccc(/C=N/N2C(=O)C(CC(=O)Nc3ccc(F)cc3F)SC2=NC)cc1 (stereo unspecified),,23,,18.4 µM (active)
CC(=O)NNC(=O)CCn1c2c(c3ccccc31)CCCC2,-7.9% (inactive),1.32,,
Cc1ccc(-c2csc(NC(=O)c3cccc(S(=O)(=O)N4CCN(C)CC4)c3)n2)cc1,,13,inactive,
CC(C)CN(CC(C)C)S(=O)(=O)N1CCC(C(=O)NCc2ccco2)CC1,2.25% (inactive),-10.2,,
COc1ccc(CNC(C)C23CC4CC(CC(C4)C2)C3)c(OC)c1OC (stereo unspecified),-4.64% (inactive),0.296,,
CC(Cl)C(=O)c1ccc2c(c1)CCN2C(=O)C1CC1 (stereo unspecified),4.02% (inactive),-1.68,,
O=C1OCCN/C1=C\C(=O)c1ccc(Cl)cc1,4.76% (inactive),19.7,,
COc1ccc(C(=O)CCN2CCCC(C)C2)cc1 (stereo unspecified),,-14.2,,11.6 µM (active)
COc1cccc(-c2ccc(C#N)c(SCC(=O)NCc3ccco3)n2)c1,-1.45% (inactive),0.401,,
CCCc1c(C(=O)N/N=C(/C)c2ccncc2)nnn1-c1nonc1N,3.04% (inactive),8.62,,
O=C(Nc1cccc(C(F)(F)F)c1)c1cccnc1NCCO,,17.5,,9.2 µM (active)
O=C(O)c1ccc(N=Nc2c(O)[nH]c3ccc(Br)cc23)cc1,-23.1% (inactive),13.1,,

Compound,"lipid storage change, negative = inhibition",cell number change [%],outcome,Potency
CCCSc1nnc(CNS(=O)(=O)c2ccc(C)cc2)n1C,2.69% (inactive),-0.463,,
COc1cc(/C=C2/C(=O)N(c3ccc(Br)cc3)N=C2C)cc([N+](=O)[O-])c1O,,,inactive,
CCc1ccc(C(=O)COC(=O)CNC(=O)CNC(=O)Cc2ccccc2)cc1,-8.25% (inactive),-4.14,,
CCOC(=O)Cn1c(=N)n(CCOc2ccc(Br)cc2)c2ccccc21,-6.39% (inactive),-7.97,,
CC12CC3(C)CC(C)(C1)CC(C(=O)NC(=S)N1CCCC1)(C2)C3,0.446% (inactive),-0.792,,
COc1ccc(S(=O)(=O)N2CCCCCC2)cc1C(=O)Nc1ccc(C)cn1,,,inactive,
O=C(COC(=O)c1ccco1)c1ccc(S(=O)(=O)N2CCCCC2)cc1,-15.9% (inactive),-13.5,,
COc1cccc(CNC(=O)C2(C)Oc3ccccc3NC2=O)c1 (stereo unspecified),,10.7,,23.1 µM (active)
Cc1cc(C(F)(F)F)nn1CC(=O)NCc1cccs1,20.9% (inactive),3.66,,
COc1ccc(C(C)=O)cc1COC(=O)c1cccnc1Cl,-19.8% (inactive),20.9,,
O=C(CSc1ccc(Cl)cc1)NCc1ccncc1,2.06% (inactive),8.1,,
COc1ccc(CCNC(=O)COc2ccc(S(=O)(=O)NC3CCCCC3)cc2Cl)cc1OC,,-27.7,,8.2 µM (active)
COc1ccc(S(=O)(=O)N2CCN(c3ccccn3)CC2)c(OC)c1,-23.1% (inactive),-13,,
CCOC(=O)NC(O)C(=O)c1ccc(F)cc1 (stereo unspecified),1.22% (inactive),,,
O=C(O)CCCCCCCCCC[n+]1ccccc1,-6.38% (inactive),3.19,,
Cn1c(SCc2ccccn2)nc2c1c(=O)[nH]c(=O)n2C,,0.681,,2.59 µM (active)
N#Cc1ccc(CN2CCN(C(=O)CCNS(=O)(=O)c3ccc(F)c(Cl)c3)CC2)cc1,,-29,,20.6 µM (active)
COc1ccc(-c2nnnn2C)cc1S(=O)(=O)NCc1ccccc1,7.78% (inactive),-12.1,,
Cc1c(NC(=O)CSc2ccccc2C(=O)Nc2cccnc2)c(=O)n(-c2ccccc2)n1C,0.352% (inactive),13.8,,
CCCCC(C(=O)N/N=C/c1ccccn1)C(=O)N/N=C/c1ccccn1,,2.01,inactive,
